Records with an inconclusive call do not appear. Where a call stands in place of a potency, no number is given. The source made the active and inactive calls. Calls follow the shape of the dose curve; as a rule, active = well fitted curve in the direction sought with a large enough effect; inconclusive = small, poorly fitted or top-dose-only effect, or another doubt; inactive = no such curve, though single readings can be large; an effect the other way counts as inactive or inconclusive. *1 amine or outer side, *2 acyl side, *3 side chain or, on linkers, in order; H or OH if unused. Where a SMILES comes first, the peptide text is derived from it. Bridges are numbered along the chain shown (N, C = ends). [ ]: non-standard residue; d: D form. The star is where a group is joined. pTerphenylCO(4''-OnC5H11) = CCCCCOc1ccc(-c2ccc(-c3ccc(C(=O)*)cc3)cc2)cc1; Orn(4R-OH,5R-OH) = O=C([C@H](C[C@@H](O)[C@@H](O)N[*:3])N[*:1])[*:2]; hTyr(3S-OH,4S-OH) = N[C@H](C(=O)O)[C@H](O)[C@@H](O)c1ccc(O)cc1; Pro(3S-OH,4S-Me) = C[C@H]1CN[C@H](C(=O)O)[C@H]1O; Hyp = O=C(O)[C@@H]1C[C@@H](O)CN1
Columns and labels:
[1] = molecular target: Phospholipid hydroperoxide glutathione peroxidase GPX4 (Homo sapiens) (UniProt P36969); assay: Primary qHTS Assay for Inhibitors of Recombinant Selenoprotein Glutathione Peroxidase 4 (GPX4) (AID 1845192); also: nearly all actives have a fitted effect of over 65% in size; also: potency is read from the fitted curve at half-maximal effect
Summary of the method: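 NADPH consumption, followed by fluorescence at 340/450 nm between 0 and 15 min, reports GPX4 activity via coupled glutathione reductase (100 nM). Enzyme 200 nM was pre-exposed to compound 30 min; 0.5 mM cumene hydroperoxide and 1 mM GSH served as substrates.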

[2] = molecular target: Luciferin 4-monooxygenase (Photinus pyralis) (UniProt P08659); assay: Primary firefly luciferase (FLuc) qHTS assay for identification of artifact compounds. (AID 1845220); also: nearly all actives have a fitted effect of over 60% in size; also: potency is read from the fitted curve at half-maximal effect
Summary of the method: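 FLuc 10 nM; luciferin 10 uM; ATP 10 uM; Tris-acetate pH 7.6, Mg-acetate 10 mM; 15 min RT preincubation; 5 min reaction; luminescence.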

[3] = Primary fluorescence-based thiol-reactive (MSTI) qHTS assay for identification of artifact compounds. (AID 1845221); also: nearly all actives have a fitted effect of over 65% in size; also: potency is read from the fitted curve at half-maximal effect
Summary of the method: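 qHTS titration of compound; 4 uM MSTI, PBS pH 7.4, 2% DMSO; 1 h RT, dark; fluorescence 525/598 nm; normalized to Acetyl-MSTI and MSTI; 4-parameter Hill fit.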

[4] = tested on: Nanoluciferase (engineered Oplophorus gracilirostris luciferase); assay: Primary Nanoluciferase (NLuc) qHTS assay for identification of artifact compounds. (AID 1845222);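 also: NLuc secreted into diluted conditioned medium of S16 cells; series mostly up to about 54 µM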
Summary of the method: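 NLuc from S16 cell medium (1:55) plus test compounds, 15 min, room temperature. Luminescence after Nano-Glo (1:100) addition, 5 min.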

[5] = Primary redox qHTS assay for identification of artifact compounds. (AID 1845223)
Summary of the method: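 Amplex Red (25 uM) and HRP (250 mU/mL) in HBSS, with compounds for 15 min, then 250 uM DTT for 30 min, room temperature, dark. Fluorescence 525/598 nm read; normalized to DMSO and 10 uM DA3003; Hill fit.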

Chain of Phospholipid hydroperoxide glutathione peroxidase GPX4 (Homo sapiens) (P36969 whole entry, looked up): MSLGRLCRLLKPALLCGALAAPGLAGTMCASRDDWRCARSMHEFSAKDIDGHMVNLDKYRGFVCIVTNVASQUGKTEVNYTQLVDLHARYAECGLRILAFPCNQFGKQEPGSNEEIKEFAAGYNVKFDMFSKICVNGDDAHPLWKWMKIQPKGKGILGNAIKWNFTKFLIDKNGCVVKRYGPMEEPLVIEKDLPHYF

Compound	Potency [1]	Potency [2]	Potency [3]	Potency [4]	Potency [5]
Cc1nc(NC(=O)N2CCCC2C(N)=O)sc1-c1ccnc(C(C)(C)C(F)(F)F)c1 (stereo not drawn)	inactive	inactive	inactive	inactive	inactive
CC(=O)O[C@@]12CO[C@@H]1C[C@H](O)[C@@]1(C)C(=O)[C@H](O)C3=C(C)[C@@H](OC(=O)[C@H](O)[C@@H](NC(=O)OC(C)(C)C)c4ccccc4)C[C@@](O)([C@@H](OC(=O)c4ccccc4)C12)C3(C)C (stereo partly drawn)	inactive	inactive	inactive	inactive	inactive
Cc1cc(OCCCS(C)(=O)=O)cc(C)c1-c1cccc(COc2ccc(C3=CC(=O)NS3=O)cc2)c1 (stereo not drawn)	inactive	inactive	inactive	inactive	inactive
COc1ccc(C(=O)O[C@H]2C=COC=C3C=C4C(=O)N(C)C(=S)C(=O)N4[C@@H]32)cc1Oc1cc(C=O)ccc1O	3.13 µM (active)	inactive	inactive	inactive	inactive
CCCCCOc1ccc(-c2ccc(-c3ccc(C(=O)N[C@H]4C[C@@H](O)[C@@H](O)NC(=O)[C@@H]5[C@@H](O)[C@@H](C)CN5C(=O)[C@H]([C@@H](C)O)NC(=O)[C@H]([C@H](O)[C@@H](O)c5ccc(O)cc5)NC(=O)[C@@H]5C[C@@H](O)CN5C(=O)[C@H]([C@@H](C)O)NC4=O)cc3)cc2)cc1 ({pTerphenylCO(4''-OnC5H11)}-[Orn(4R-OH,5R-OH)]T[Hyp][hTyr(3S-OH,4S-OH)]T[Pro(3S-OH,4S-Me)]; lactam 1-C)	inactive	inactive	inactive	inactive	inactive
Cc1cc(OCCCS(C)(=O)=O)cc(C)c1-c1cccc(COc2ccc3c(c2)OCC3CC(=O)O)c1 (stereo not drawn)	inactive	inactive	inactive	inactive	inactive
Cn1cc(-c2cnn3c(N)c(Br)c(C4CCCNC4)nc23)cn1 (stereo not drawn)	inactive	inactive		inactive	inactive
COc1cc(N(C)CCN(C)C)c(N)cc1Nc1nccc(-c2cn(C)c3ccccc23)n1	inactive	inactive		inactive	inactive
Nc1nc(Nc2ccc3c(c2)CCC(N2CCCC2)CC3)nn1-c1cc2c(nn1)-c1ccccc1CCC2 (stereo not drawn)	inactive	inactive		inactive	inactive
CCC(C(C)O)n1ncn(-c2ccc(N3CCN(c4ccc(OCC5COC(Cn6cncn6)(c6ccc(F)cc6F)C5)cc4)CC3)cc2)c1=O (stereo not drawn)	inactive	inactive		inactive	inactive
NS(=O)(=O)c1ccc(N2N=C(c3ccccc3)CC2c2ccccc2)cc1 (stereo not drawn)	16.1 µM (active)		inactive	inactive	inactive
Nc1nc2c(s1)CCN(Cc1ccc(Cl)cc1)CC2	inactive	inactive		inactive	inactive
NC(=O)c1cccc2[nH]c(-c3ccc(C4CCCN4)cc3F)nc12 (stereo not drawn)			inactive	inactive	inactive
C=CC(C)(O)CC[C@@H]1[C@@]2(C)CCCC(C)(C)C2CC[C@@]1(C)O (stereo partly drawn)	inactive	inactive	inactive	inactive	inactive
COc1cc(C2OC(c3ccc(OC)c(OC)c3)C(C)C2C)ccc1O (stereo not drawn)				inactive	inactive
COc1cc(C(=O)O)ccc1NC(=O)C1NC(CC(C)(C)C)C(C#N)(c2ccc(Cl)cc2F)C1c1cccc(Cl)c1F (stereo not drawn)	inactive		inactive	inactive	inactive
CN(C)S(=O)(=O)c1ccc(NC(=S)N2CCC(C(O)(c3ccccc3)c3ccccc3)CC2)cc1		inactive	inactive	inactive	inactive

Compound	Potency [1]	Potency [2]	Potency [3]	Potency [4]	Potency [5]
COc1cc2nc(N3CCN(C(=O)COc4c(OC)cccc4C(C)C)CC3)nc(N)c2cc1OC		inactive		inactive	inactive
O=C(NCc1cccs1)c1cc2nc(-c3ccco3)cc(C(F)(F)Cl)n2n1	inactive	inactive		inactive	inactive
CCOC(=O)N1c2ccc(C(F)(F)F)cc2C(N(Cc2cc(C(F)(F)F)cc(C(F)(F)F)c2)C(=O)OC)CC1CC (stereo not drawn)	inactive	inactive		inactive	inactive
CC[C@H]1OC(=O)[C@H](C)[C@@H](O[C@H]2C[C@@](C)(OC)[C@@H](O)[C@H](C)O2)[C@H](C)[C@@H](O[C@H]2O[C@H](C)C[C@H](N(C)C)[C@H]2O)[C@](C)(O)C[C@@H](C)C(=O)[C@H](C)[C@@H](O)[C@]1(C)O	inactive	inactive	inactive	inactive	inactive
C[C@@H](c1ccc2nccn2c1)n1nnc2ncc(-c3cnn(C)c3)nc21		inactive	inactive	inactive	inactive
CC(C)(F)CC(NC(c1ccc(-c2ccc(S(C)(=O)=O)cc2)cc1)C(F)(F)F)C(=O)NC1(C#N)CC1 (stereo not drawn)	inactive		inactive	inactive	inactive
Cc1cc(-c2nc3cc(F)ccc3s2)ccc1NC(=O)[C@@H](N)CCCCN		1.9 µM (active)	inactive	inactive	
Cc1nc2cc(C(=O)NCc3ccccn3)nn2c(C)c1Cc1cccc(Cl)c1		inactive	inactive	inactive	inactive
Cc1[nH]c(/C=C2\C(=O)Nc3cc(-c4ccccc4)ccc32)c(C)c1CCC(=O)O			0.67 µM (active)		inactive
COc1ccnc(CS(=O)c2nc3cc(OC(F)F)ccc3[nH]2)c1OC (stereo not drawn)		inactive	21.2 µM (active)	inactive	
CC(=O)Nc1cccc(-c2csc(Nc3cc(C)ccn3)n2)c1	inactive				inactive
Cc1nc2ccc(CN(C)c3ccc(C(=O)NC(CCC(=O)O)C(=O)O)s3)cc2c(=O)[nH]1 (stereo not drawn)	inactive	inactive		inactive	inactive
C=CC(C)(C)C12CC3C(=O)N4C(CC5(C(C)(C)C=C)c6ccccc6NC45)C(=O)N3C1Nc1ccccc12 (stereo not drawn)	inactive	inactive		inactive	inactive
Cc1c(NC(=O)OCC2COCCN2)cn2ncnc(Nc3ccc4c(cnn4Cc4cccc(F)c4)c3)c12 (stereo not drawn)	inactive		inactive	inactive	inactive
O=C(c1ccc(F)cc1)N1CCCC(c2nc(-c3ccc(F)cc3)no2)C1 (stereo not drawn)	inactive	inactive	inactive		inactive
COc1cc2ncc(-c3ccccc3)nc2cc1OC	20.2 µM (active)		inactive	inactive	inactive
CN1CCC(NC(=O)c2cc(-c3c(O)cc(O)cc3Oc3ccc([N+](=O)[O-])cc3)on2)CC1	inactive	inactive		inactive	
